# The supplement of paper PMC11417369
# In all, about 25,000 sequences were measured (“ln(normalized median fluorescence intensity)”: median about 9.7, highest 2% from about 11 on). For the sample, the highest values were picked, then their nearest neighbours and some sequences at random.
# Tested on: PfAP2-HC AP2 domain (GST-tagged)
# Assay: gcPBM binding intensity (ln(normalized median fluorescence intensity)); higher = stronger DNA binding
# In short: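 An Agilent 4 × 180k array of primer-extended double-stranded 36-bp intergenic genomic probes, with negative controls, was incubated for 1 h with GST-tagged P. falciparum DNA-binding domains expressed in E. coli. Alexa488 anti-GST antibody detected bound protein, scanned at 488 nm. Binding intensity is the highest Masliner-normalised natural-log median intensity across replicate spots of either probe orientation.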
row,Sequence,gcPBM binding intensity (ln)
1,TCATTTCACAGACACACACACACAATATATTTCCTT [CACACA_site9295],10.8
2,CATATAAATAAACACACACACACATATATATATATA [CACACA_site5309],10.5
3,ATAAAATTTATATAAGCACACAAATATATATTTATA [CACACA_site9083],9.7
4,ACGGACTTAAAATACACACACACCAAAAAAAAAAAA [CACACA_site7304],10.2
5,TTTTATGCATGTGAAGTGCAAAATAAAAAATAAAAT [GTGCAC_site9612],9.56
6,ACAAAATAAAAACACACACACAAACACAAAAAAATA [CACACA_site3390],11.4
7,TTTATAAAATTATTTGCATGTAACAATTATAAATTG [TGCATGCA_site1026],9.42
8,TATCATGGGTGTATTTCACACACGGATAATCATTTA [CACACA_site8211],9.83
9,CTATAATAATAAAGTGAACACACACCGATAATATAT [CACACA_site9377],10.1
10,AGAATAAAAAGGAACACACACACACCCATATATATA [CACACA_site3590],10.7
11,AAAAAAAAAAAACACACACACAAATACAAATACATA [CACACA_site415],11.5
12,AAATTGGGGCTTGTTACACACTTAGTGCGAGTTCTA [CACACA_site582],9.75
13,AATATGTACAGACATACACACATATTTATATTTATA [CACACA_site6694],9.88
14,AAAAAAAAAAAAAAAACACACATACCCATATATTTT [CACACA_site6013],9.85
15,AACAATCAAATAGACACACACACACCCAAACATAAA [CACACA_site2757],10.6
16,TTTATTTATTAAGAATGTACATGTATTTGTTAAATA [XGTACX_site4465],9.4
17,TATAAATTAATGACATGTACATAAAAGTATAGATGT [XGTACX_site6534],9.95
18,AAAAAATAGTGGTATGCATGTCCCTTGTATTTTCTT [TGCATGCA_site587],9.63
19,GTTATAGAAGCATTCACACACACACCGACATACACA [CACACA_site4914],10.3
20,ATGTATGGAAATTTTACACACAAGAGTAGTTTAAAA [CACACA_site1710],9.9

row,Sequence,gcPBM binding intensity (ln)
1,TTGGCATACAGACACACACACACACGCCCACATATA [CACACA_site6425],10.7
2,TTTTTTAAAGCCTGTTCATCATCCTTACCTATCAAC [GTGCAC_negctrl_site452],9.49
3,TATTGTAAGAAAGGCACACAGATAAAATTATTATAT [CACACA_site2921],9.87
4,AAAAATTTGGCATACACACACACACGCACACGCACA [CACACA_site6422],10.6
5,TGATTATAGACACGCGCACACACAACAAAAAAAAAA [CACACA_site9179],10.1
6,CATATACTCGGACACACACACACACCGACAAAAAAA [CACACA_site4433],11.1
7,TAGATACATAAAAGTGGTACATATATATATATATAT [XGTACX_site6263],9.85
8,GATGAATAAATCAAAGCACACATACACCCACATATA [CACACA_site7986],11.2
9,TTTTACATATATATATGTACGAAAATGAAAAGGTCA [XGTACX_site5576],9.59
10,TGGTATCAAAAGAATACACACACACCGACATATATA [CACACA_site9265],11.1
11,CATACATACGGACACACACACATATATATATATATA [CACACA_site5598],10.4
12,ATATATAACGGGCACACACACATTTACGTATGAATA [CACACA_site1833],11.1
13,ATATTATACATTTATACACACATAAAAAGACAAAAA [CACACA_site3565],9.92
14,AAAAAAAAAAAACACACACACACACTAATATATAAA [CACACA_site8302],10.9
15,AGTATACATATATATACACACATATATATATATATA [CACACA_site300],9.8
16,TATAAAATACTGTATCGATGGGGGAGGGCGCAGGGG [TGCATGCA_negctrl_site250],10.9
17,TATCTCATAGTATACACACACACACCCACCCATATA [CACACA_site1739],10.7
18,TAAATATATAAATACACACACACCAAAGCAATAGAT [CACACA_site5605],10.5
19,AAGAAATAAATACATACACACATATATATATATATA [CACACA_site3362],10.3
20,ATAAATGACAGACACACACACAAAAAAAAAAAACAA [CACACA_site2626],11.5

row,Sequence,gcPBM binding intensity (ln)
1,TCATACTGTATATTTTGTACTTATATATATATTATA [XGTACX_site6136],10
2,ATAAAAATATTACGCACACACAAACTTATTCATTAT [CACACA_site1969],10.2
3,TAATAAATAAGACACACACACATATATATATATTAT [CACACA_site1389],10.3
4,GGACAACAAACAAACACACACAAAAAAAAAATAAAA [CACACA_site3791],11
5,AGGATACACGGACACACACACATATATATATATATA [CACACA_site4654],10.6
6,TATGTGTTCAGTATTGCACACACACTCCAAAATAAA [CACACA_site8018],10
7,TATTTATTTATTTATGCATGCATGAATAATTTTTAC [TGCATGCA_site31],9.62
8,TTTTCTTGACCTATTATTCTTCTCATAGTATAATAT [GTGCAC_negctrl_site641],9.62
9,AGACAGCGCACAAACACACAAACACCCACCCACATA [CACACA_site451],11.3
10,AATACACGCAAACACACACACACACCCACATATATA [CACACA_site638],10.8
11,ATATTTGTATAAATTGCACACTTTATTTTTTTTAAG [CACACA_site1558],9.61
12,TATAAATATAAATACACACACACATCAATACAGATA [CACACA_site5850],11
13,TACACGCAGAAACACACACACACACCCATATATATA [CACACA_site637],11.4
14,TTTTTTTTTTTTTTTGCACACACATTGAATTATTAT [CACACA_site198],9.96
15,TTATCACATTATTGCACACACATAAAGAAAAAAATA [CACACA_site2841],9.94
16,ATTATCAAAAAAAAAAAAAAAAAAAAAAAAAAAAAA [CACACA_negctrl_site1118],8.87
17,TATTCCCCCAAACACACACACACACCCACATACCAC [CACACA_site2304],10.7
18,TATATATATAAATACACACACACACCCCAAAGCGTA [CACACA_site4211],10.6
19,AGTAAAAGAAAGCACACACACATGTATATAGGTATG [CACACA_site7759],10.9
20,CCCACTAAAAAACACACACACACACCCATATATATA [CACACA_site6140],11
